Screening data: PubChem, National Center for Advancing Translational Sciences (NCATS)
Most compounds without a hit are left out; they make up all but 18% or so of the library.
RORgamma inh = ROR gamma (mouse) transcription inhibition; 310,000 tested, 5.4% active; AID 2551; Drosophila S2 Gal4-RORgamma UAS-luciferase reporter, 20 h; Potency, µM (top dose mostly 53.6 µM), hits mostly inhibitors; P51450; further: nearly all actives have a fitted effect of over 60% in size
Target sequence (P51450 whole entry, looked up, the tested form may be a part): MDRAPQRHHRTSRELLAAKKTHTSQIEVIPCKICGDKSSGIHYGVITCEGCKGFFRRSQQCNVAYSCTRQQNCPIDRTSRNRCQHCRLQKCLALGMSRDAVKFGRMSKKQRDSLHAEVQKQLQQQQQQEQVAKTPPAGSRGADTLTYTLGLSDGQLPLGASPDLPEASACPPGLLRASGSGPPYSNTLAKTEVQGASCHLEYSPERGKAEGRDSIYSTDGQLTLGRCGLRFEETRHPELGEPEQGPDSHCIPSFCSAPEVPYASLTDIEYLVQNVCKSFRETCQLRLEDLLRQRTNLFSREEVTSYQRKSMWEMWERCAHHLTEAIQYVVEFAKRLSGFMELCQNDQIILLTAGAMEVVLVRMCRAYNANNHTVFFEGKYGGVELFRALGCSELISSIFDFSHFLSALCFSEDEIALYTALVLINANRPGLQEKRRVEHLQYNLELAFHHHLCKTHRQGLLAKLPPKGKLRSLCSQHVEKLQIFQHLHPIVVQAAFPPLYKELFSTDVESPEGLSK
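Drosophila Schneider cells stably carrying a metallothionein-driven Gal4 DBD–ROR gamma fusion and a UAS-Photinus luciferase reporter were exposed to compound for 1 hr, then induced with copper sulfate (700 uM final) for 20 hr at ambient temperature before luminescence reading.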
IL-1B inflam inh = inflammasome signaling inhibition, IL-1 beta readout; activity change, % at 57.5 µM; 360,000 tested, 4.7% active; THP-1 LPS/ATP IL-1B secretion, AlphaLISA, 16 h; stronger effect = lower value; AID 743279; in the data active means activity change below about -50%; inconclusive means mostly about -30% to -49%
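THP-1 cells pretreated 1 hr with compounds (up to 57.5 uM final), then stimulated with LPS (250 ng/mL final) plus ATP (1.25 mM final); secreted IL-1B measured by AlphaLISA after 16 hr, decreased signal indicating inhibition.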
Gal4-VP16 FLuc = counter-screen for ROR gamma inhibitors: Gal4-VP16 reporter; Drosophila S2 Gal4-VP16 UAS-luciferase, luminescence, 20 h; Potency, µM (top dose mostly 53.6 µM), most hits filed as inhibitors; 310,000 tested, 3.5% active; AID 2546;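 further: Gal4-VP16 expression switched on by copper sulfate through the metallothionein promoter; nearly all actives have a fitted effect of over 50% in size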
LDHA inh = LDHA (human) enzyme inhibition; P00338; purified LDHA, NADH/diaphorase-resazurin fluorescence; stronger effect = lower value; activity change, % (values are at about 110 or 230 µM); 480,000 tested, 0.15% active; AID 1347041; in the data active means activity change below about -30%; inconclusive means mostly about -25% to -30%
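Human LDH5 at 2 nM final in Tris HCl pH 7.4 with 0.06 mM NADH and 0.2 mM pyruvate, reacted 5 minutes at room temperature. Remaining NADH coupled via diaphorase/resazurin; resorufin fluorescence read at 0 and 20 minutes, normalized to enzyme-free and DMSO wells.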
TDP1 cell CPT = growth inhibition of DT40 Tdp1-/-;hTDP1 cells with camptothecin (screen for TDP1 inhibitors). 420,000 tested, 12% active. AID 686979. chicken DT40 Tdp1-/-;hTDP1 cells + 20 nM CPT, ATP luminescence, 48 h. Potency, µM (series often up to 46.2 µM), hits mostly inhibitors; further: nearly all actives have a fitted effect of over 55% in size
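Chicken DT40 Tdp1-/- cells complemented with human TDP1, 400 cells/well, exposed to compounds plus 20 nM camptothecin for at least 48 h at 37 C; viability read as ATP content by CellTiter-Glo luminescence.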
DT40 TDP1 no CPT = qHTS for Inhibitors of human tyrosyl-DNA phosphodiesterase 1 (TDP1): qHTS in cells in absence of CPT; DT40 Tdp1-/- hTDP1 cells, no CPT, ATP luminescence, 48 h; Potency, µM (highest dose often 46.2 µM), usual class: inhibitors; 420,000 tested, 15% active; AID 686978, 2013; further: nearly all actives have a fitted effect of over 55% in size
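A cellular qHTS used chicken DT40 cells lacking endogenous Tdp1 but carrying stably transfected human TDP1. Compounds were applied without camptothecin, and cell growth kinetics were judged by ATP-dependent luminescence after ≥48 hr.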
Of the large screens only hits and unclear results are named; the others gave an inactive call. Unless noted, the call rests on the fitted dose curve; in most records, active means well fitted curve in the direction sought with a large enough effect; inconclusive means small, poorly fitted or top-dose-only effect, or another doubt; inactive means no such curve, though single readings can be large; an effect the other way counts as inactive or inconclusive.

CCc1cc(C(c2ccc(OC)c(OC)c2)N2CCN(CC)CC2)c(NC(=O)c2ccco2)s1 (configuration not stated)	none (no result: RORgamma inh, IL-1B inflam inh, Gal4-VP16 FLuc, TDP1 cell CPT, DT40 TDP1 no CPT)
O=C(CCNS(=O)(=O)c1ccc2c(c1)CCN2C(=O)C1CC1)N1CCN(c2cccc(C(F)(F)F)c2)CC1	TDP1 cell CPT 2.1µM, DT40 TDP1 no CPT 1.6µM (no result: RORgamma inh, IL-1B inflam inh, Gal4-VP16 FLuc)
CCC(=O)N1N=C(c2ccc(NS(=O)(=O)c3ccc(C)cc3)cc2)CC1c1ccco1 (configuration not stated)	IL-1B inflam inh inconclusive, TDP1 cell CPT inconclusive, DT40 TDP1 no CPT 13µM (no result: RORgamma inh, Gal4-VP16 FLuc)
CCOc1ccc(C(C)=O)cc1COC(=O)c1ccc(C(N)=O)cc1	none (no result: RORgamma inh, IL-1B inflam inh, Gal4-VP16 FLuc, TDP1 cell CPT, DT40 TDP1 no CPT)
C=CC[C@@H](CC(=O)N[C@@H](CO)Cc1ccccc1)C(=O)N[C@H](COC(=O)[C@@H](CC=C)CC(=O)OC(C)(C)C)Cc1c[nH]c2ccccc12	IL-1B inflam inh inconclusive, TDP1 cell CPT 16.4µM, DT40 TDP1 no CPT 3.66µM (no result: RORgamma inh, Gal4-VP16 FLuc)
COCCNc1nc(-c2ccccc2C(F)(F)F)nc2ccccc12	none (no result: IL-1B inflam inh, LDHA inh)
O=[N+]([O-])c1cc(S(=O)(=O)NCCN2CCOCC2)ccc1Cl	IL-1B inflam inh -84
Cc1cc(NC(=O)c2cccnc2)c(C)cc1I	none (no result: RORgamma inh, IL-1B inflam inh, Gal4-VP16 FLuc, TDP1 cell CPT, DT40 TDP1 no CPT)
CC(C)c1ccc(O)c(NC(=S)NC(=O)c2cccnc2)c1	RORgamma inh 0.708µM, Gal4-VP16 FLuc 1.41µM, TDP1 cell CPT 4.61µM, DT40 TDP1 no CPT 18.4µM
C/C(=N\NC(=O)c1ccn(C)n1)c1ccc(NC(=O)C2CCCC2)cc1	DT40 TDP1 no CPT 18.4µM
O=C(NCCc1ccccc1)c1nc2nc(-c3cccs3)cc(C(F)(F)F)n2n1	TDP1 cell CPT 21µM, DT40 TDP1 no CPT 29µM
Cc1cc(C)c2ccc(N)nc2c1O	TDP1 cell CPT 23µM, DT40 TDP1 no CPT 18µM (no result: Gal4-VP16 FLuc)
CCCCCCCCCCCCCCCCCCNC(=O)OC1CCN(C(=O)OC[C@H](COC(=O)N(Cc2cccc[n+]2CC)C(=O)c2ccccc2OC)OC)CC1	TDP1 cell CPT 12µM, DT40 TDP1 no CPT 12µM (no result: RORgamma inh, IL-1B inflam inh, Gal4-VP16 FLuc, LDHA inh)
COc1cccc(CNC(=O)c2cc3oc4ccccc4c3n2C)c1OC	none
COc1ccc(C2=NN(c3nc(C)cs3)C(c3ccccc3)C2)cc1 (configuration not stated)	none (no result: RORgamma inh, IL-1B inflam inh, Gal4-VP16 FLuc, TDP1 cell CPT, DT40 TDP1 no CPT)
CCOc1ccc(CNC(=O)c2cc3oc4ccccc4c3n2C)cc1	IL-1B inflam inh inconclusive, TDP1 cell CPT inconclusive, DT40 TDP1 no CPT inconclusive
CCc1nc2ccc(C(=O)Nc3ccc(OC)c(OC)c3)cn2c1N(C)Cc1ccc(OC)cc1	IL-1B inflam inh inconclusive, TDP1 cell CPT inconclusive, DT40 TDP1 no CPT inconclusive (no result: RORgamma inh, Gal4-VP16 FLuc)
C=CCNc1nc(N)c([N+](=O)[O-])c(Nc2ccccc2OC)n1	TDP1 cell CPT inconclusive
COc1ccc(/C(N)=N/OC(=O)Cc2ccc(OC)c(OC)c2)cc1	IL-1B inflam inh -78, Gal4-VP16 FLuc inconclusive, TDP1 cell CPT inconclusive, DT40 TDP1 no CPT inconclusive
O=C(COc1ccc2ccc(=O)oc2c1)Nc1ccc(F)c(F)c1F	none (no result: RORgamma inh, IL-1B inflam inh, Gal4-VP16 FLuc, TDP1 cell CPT, DT40 TDP1 no CPT)
CCC(=O)Nc1nnc(S(=O)(=O)N(CC)c2ccc(OC)cc2)s1	none
Cc1cc2c3c(c1C)C1(C(=O)N3C(C)(C)CC2C)C(C#N)=C(N)Oc2n[nH]c(C)c21 (configuration not stated)	TDP1 cell CPT inconclusive, DT40 TDP1 no CPT 23µM
N/C(=N\OC(=O)c1ccc2c(c1)OCO2)c1ccncc1	RORgamma inh 10µM, IL-1B inflam inh -54, Gal4-VP16 FLuc inconclusive
O=C(CN1CCN(S(=O)(=O)Cc2ccccc2)CC1)Nc1ccc(F)c(F)c1	none (no result: RORgamma inh, IL-1B inflam inh, Gal4-VP16 FLuc, TDP1 cell CPT, DT40 TDP1 no CPT)
COC(=O)C1=NN(C(=O)c2ccc(Br)cc2)C(O)(C(C)(C)C)C1 (configuration not stated)	RORgamma inh inconclusive, Gal4-VP16 FLuc inconclusive
CCNC(=O)N(CC)C[C@H]1N[C@@](Cc2ccccc2)(C(=O)OC)[C@H]2C(=O)N(Cc3ccccc3)C(=O)[C@@H]12	none (no result: RORgamma inh, Gal4-VP16 FLuc)
CCN(CC)C(=O)CSc1nc2c(sc(=S)n2-c2ccccc2)c(=O)n1Cc1ccco1	RORgamma inh inconclusive, IL-1B inflam inh -64, TDP1 cell CPT 23µM, DT40 TDP1 no CPT inconclusive
COc1ccc([C@H]2CC(=O)C=C(c3ccc(Br)c4ccccc34)C2)cc1	none (no result: RORgamma inh, Gal4-VP16 FLuc)
CCOc1ccc2nc(NC(=O)CCn3cccc3)sc2c1	RORgamma inh 5µM, Gal4-VP16 FLuc inconclusive
COc1ccc(C2C(C#N)=C(N)N(c3ccccc3Cl)C3=C2C(=O)CCC3)cc1O (configuration not stated)	none (no result: RORgamma inh, IL-1B inflam inh, Gal4-VP16 FLuc, TDP1 cell CPT, DT40 TDP1 no CPT)
